Assay outcomes as filed in PubChem.
NPC1 promoter act: activators of NPC1 promoter; Huh7 NPC1 promoter luciferase reporter, 24 h; Potency, µM (highest dose often 9.22 µM), inactives show at the top dose activation, usual class: activators; 320,000 tested, 2.4% active; AID 485313; also: % of control where 0% means no effect; nearly all actives have a fitted effect of over 60% in size
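Luminescence from an NPC1 promoter-driven luciferase reporter in stably transfected Huh7 cells was measured after 24 h compound treatment at 37 °C, followed by 10 min ambient incubation with luciferase detection reagent.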
FLuc modulator: counter-screen for miR-21 project: firefly luciferase inhibitors or activators; purified FLuc, Km substrates, luminescence inhibition; AID 588342; Potency, µM (top dose mostly 57.5 µM), for inactives: at the highest dose activity change, negative = inhibition, usual class: inhibitors; 360,000 tested, 6.9% active; P08659;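 also: plate controls were vehicle for no effect and reference inhibitor for full effect; nearly all actives have a fitted effect of over 55% in size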
Target sequence (P08659 whole entry, looked up): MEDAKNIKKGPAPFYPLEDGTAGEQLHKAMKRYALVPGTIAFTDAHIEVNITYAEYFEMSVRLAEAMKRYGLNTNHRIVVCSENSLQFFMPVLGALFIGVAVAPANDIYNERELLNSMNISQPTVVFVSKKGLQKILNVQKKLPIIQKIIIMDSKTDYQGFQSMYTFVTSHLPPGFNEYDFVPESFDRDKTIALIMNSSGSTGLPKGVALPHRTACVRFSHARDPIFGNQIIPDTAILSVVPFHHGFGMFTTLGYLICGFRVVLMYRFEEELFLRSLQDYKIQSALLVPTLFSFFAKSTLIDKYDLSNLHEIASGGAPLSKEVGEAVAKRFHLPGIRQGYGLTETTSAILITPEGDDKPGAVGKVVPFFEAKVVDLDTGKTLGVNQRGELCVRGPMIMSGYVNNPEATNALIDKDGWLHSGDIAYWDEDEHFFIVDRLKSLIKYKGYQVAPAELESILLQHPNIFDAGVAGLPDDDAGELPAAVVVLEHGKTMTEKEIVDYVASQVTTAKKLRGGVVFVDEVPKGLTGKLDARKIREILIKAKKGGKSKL
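Biochemical qHTS of compounds, final roughly 60 µM downward over six points, against 10 nM purified firefly luciferase using Km concentrations of substrates (10 uM D-luciferin, 10 uM ATP) in Tris acetate pH 7.5 buffer; luminescence output.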
ELG1 genotox: genotoxicity induction in ELG1-luciferase HEK293T cells; HEK293T ELG1-luciferase reporter, luminescence, 16 h; Potency, µM (highest dose often 46 µM), inactives show at the top dose activity change, positive = activation, most hits filed as activators; 330,000 tested, 1.3% active; AID 504466; also: % of control where 0% means no effect; nearly all actives have a fitted effect of over 60% in size
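HEK293T cells expressing luciferase-tagged ELG1 were exposed to compound or DMSO vehicle for 16 hr at 37 °C and 5% CO2. Luciferase activity was then measured with ONE-Glo after 30 min at room temperature.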
Rab9 promoter act: activators of Rab9 promoter | Huh7 Rab9 promoter-luciferase reporter, luminescence, 24 h | Potency, µM (top dose mostly 9.22 µM), for the others: at the top dose activation, negative = inhibition, most hits filed as activators | 320,000 tested, 2.8% active | AID 485297; also: % of control where 0% means no effect; nearly all actives have a fitted effect of over 60% in size
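Luciferase signal after 10 min detection reagent at ambient indicates Rab9 promoter upregulation; stably transfected Huh7 cells were treated 24 h with compound in DMSO at 37 °C, 5% CO2.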
ELG1 DNA repair: inhibitors of ELG1-dependent DNA repair in HEK293T cells; Potency, µM (top dose mostly 46.1 µM), without a hit: top-dose activity change, negative = inhibition, usual class: inhibitors; 330,000 tested, 2.3% active; HEK293T ELG1-luciferase reporter, luminescence, 16 h; DNA damage induced by 5-fluorouridine; AID 504467; also: % is scaled to controls: 0 for no effect and ±100 for the full control effect; nearly all actives have a fitted effect of over 55% in size
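Luminescence from the luciferase reporter, measured 30 min after ONE-Glo reagent at room temperature, was the read-out. Beforehand, 2,000 cells per well were exposed for 16 hr at 37 °C to 5-fluorouridine together with compound or vehicle.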
SMN2 splice enh: enhancers of SMN2 splice variant expression. HEK293 SMN2-luciferase splicing reporter, luminescence, 30-36 h. Potency, µM (highest dose often 46.1 µM), for inactives: at the highest dose activity change, positive = activation, most hits filed as activators. 210,000 tested, 2.8% active. AID 1458; also: % of control where 0% means no effect; nearly all actives have a fitted effect of over 55% in size
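HEK293 cells carry an SMN2 […]–luciferase reporter in which exon 7 inclusion puts luciferase in frame. Cells were plated 10-12 h before compound addition, then incubated 30-36 h at 37C. ONE-Glo luminescence was read; sodium butyrate at 4.5 mM final served as control.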
An asterisk follows results filed as active; ? = inconclusive; nt = not tested or not shown; [ ] = remark or other dose. Sampled rows, rich in hits. Any-hit rate of the full collection: about 9.2%. Calls follow the shape of the dose curve; as a rule, active = well fitted curve in the direction sought with a large enough effect; inconclusive = small, poorly fitted or top-dose-only effect, or another doubt; inactive = no such curve, though single readings can be large; an effect the other way counts as inactive or inconclusive. Potency is read from the fitted curve at half-maximal effect.

SMILES | NPC1 promoter act | FLuc modulator | ELG1 genotox | Rab9 promoter act | ELG1 DNA repair | SMN2 splice enh
Cc1cc(C)c2c(N)c(-c3nc4ccccc4[nH]3)sc2n1 | ? | ? | ? | 2.8µM* | ? | 13µM*
Cc1ccc(Oc2ccc(NC(=O)c3ccco3)cc2)cc1 | 3.2µM* | 27µM* | ? | ? | ? | 2%
CC1(C)Cc2ccccc2C(/C(C#N)=N/O)=N1 | 1% | ? | -12% | -5% | -24% | 9%
O=c1[nH]c2ccccc2c2cn(-c3ccccc3)nc12 | 2.8µM* | 13µM* | ? | ? | ? | nt
O=C(N/N=C/c1ccncc1)c1cc2ccccc2o1 | -3% | 21µM* | 2% | -2% | 0% | 14%
O=C(NCC1CC1(Cl)Cl)Nc1ccc(Cl)c(Cl)c1 (stereo not drawn) | ? | 17µM* | -4% | ? | ? | nt
Cn1ccc2cc(S(=O)(=O)N3CCC(C(=O)NCCc4ccccc4)CC3)ccc21 | nt | 0% | nt | nt | nt | nt
COc1ccc(Cn2ccnc2SCC(=O)Nc2ccc(C)cc2C)cc1 | nt | -13% | nt | nt | nt | nt
Nc1nc(Nc2ccccc2F)sc1C(=O)c1ccccc1 | ? | 6µM* | ? | 0.71µM* | ? | nt
CN(C)CCCOC(=O)c1sc2ccccc2c1Cl | -8% | 24µM* | 4% | 0% | ? | nt
O=C(OCc1nc2ccccc2s1)C1CCN(C2=NS(=O)(=O)c3ccccc32)CC1 | 7% | 11µM* | ? | ? | ? | 18%
Nc1c(C(=O)C2CC2)sc2nc3c(cc12)CCC3 | 2.5µM* | 8.5µM* | ? | ? | ? | nt
O=C(c1cccc(Cl)c1)N1CCN(c2ccccn2)CC1 | 1% | -2% | 1% | -3% | 7% | -3%
O=C(Nc1ccc2c(c1)OCO2)C1CC(=O)N(c2cccc(Cl)c2)C1 (stereo not drawn) | -6% | ? | 29% | 5% | 3% | nt
O=C(N/N=C\C=C\c1ccc2c(c1)OCO2)c1cccnc1 | 8% | 17µM* | 4% | 3% | ? | -1%
CC(C)CN1C(=O)c2ccc(NC(=O)c3ccco3)cc2C1=O | ? | 19µM* | 17% | ? | ? | nt
N#CC/C(N)=N/NC(=O)CCCNc1ncc(C(F)(F)F)cc1Cl | 20% | -2% | 10% | ? | 7% | 16µM*
c1cncc(-c2nc(N3CCCCCC3)c3ccccc3n2)c1 | -1% | 3% | -3% | 4% | ? | -5%
O=S(=O)(c1ccc(Br)cc1)N1CCC2(CC1)OCCO2 | 0% | 3% | 2% | -1% | -1% | nt
COC(=O)c1ccc2c(c1)C(C)(C)C(/C=C/c1ccc(O)cc1)=[N+]2C | -37% | 13µM* | ? | -36% | ? | -93%
S=C(NCCCN1CCOCC1)N1CCN(c2nc(-c3ccccc3)cs2)CC1 | -8% | -15% | -9% | -18% | ? | nt
CN(Cc1ccccc1)C(=O)c1nc(-c2ccc(Cl)cc2)n2c1CCCCC2 | nt | -12% | nt | nt | nt | nt
C(=N\NCc1ccccc1)/c1ccc2nccnc2c1 | 3.5µM* | 12µM* | ? | 2.5µM* | ? | nt
CC(=O)N/N=C(\N)c1nonc1N | 0% | -3% | 2% | -3% | ? | nt
Cc1ccc(-c2cnc(-c3ccncc3)o2)cc1 | ? | 6.7µM* | 18µM* | ? | ? | 22µM*
SMILES | NPC1 promoter act | FLuc modulator | ELG1 genotox | Rab9 promoter act | ELG1 DNA repair | SMN2 splice enh
COc1ccc(NC(=O)C(=O)c2cn(CC(=O)N3CCCC3)c3ccccc23)cc1 | -16% | 12µM* | ? | -21% | ? | nt
Cc1cc(Cl)ccc1NC(=O)CSc1nnc(-c2ccncc2)n1Cc1ccco1 | 0% | 1% | -5% | 1% | ? | -15%
CN(c1ccc(F)cc1)S(=O)(=O)c1ccc(Cl)c(C(=O)Nc2ccncc2)c1 | -2% | 5% | -4% | -8% | 12µM* | nt
C=CCOC(=O)COc1ccc2c(C)c(C)c(=O)oc2c1 | 0% | 19µM* | 2% | -1% | 3% | 10%
Cc1ccc(-n2ncc3c(N4CCCCC4)ncnc32)cc1 | nt | 0.076µM* | nt | nt | nt | nt
CCOc1ccc(Nc2cc(C)nc(N3CCOCC3)n2)cc1 | -4% | 2% | 1% | 6% | -11% | -13%
CCc1cccc(NC(=O)C2CCC(CNS(=O)(=O)c3ccc(Br)s3)CC2)c1 (stereo not drawn) | nt | 0% | nt | nt | nt | 17%
O=C(NCCC1=CCCCC1)c1ccc(Br)o1 | 26% | ? | 16µM* | 25% | ? | 29%
O=C(O)c1cc2c(s1)CCCC2 | -1% | -6% | -2% | -2% | 7% | 7%
O=C(O)c1cc(OCc2ccccc2)cc(OCc2ccccc2)c1 | -1% | 1% | -6% | -8% | -5% | nt
Cc1cnc(CNc2ncncc2-c2ccccc2C#N)cn1 | nt | nt | nt | nt | nt | 0%
O=c1[nH]c(=O)n(C2CCCO2)cc1Br (stereo not drawn) | 2% | 4% | -5% | -4% | 13% | 35µM*
CC(C)(C)[C@@H]1COC(=O)[C@@H](Cc2ccc(F)cc2)C/C=C\C[C@H](CC(=O)N(CCO)Cc2ccccc2)C(=O)N1 | nt | nt | -9% | nt | ? | nt
COc1ccc(OCCSc2nnnn2C2CCCCC2)cc1 | 1% | ? | 19% | 19% | 24% | 18%
O=C(Cn1cc(C(=O)c2ccncc2)c(=O)c2cc(F)ccc21)Nc1ccc(Cl)cc1 | nt | 6% | nt | nt | nt | nt
O=C1/C(=C\c2ccc3c(c2)OCO3)CCC/C1=C/c1ccc2c(c1)OCO2 | -3% | ? | 1% | 0% | 8% | -11%
CC(=O)CCOC1CCCCO1 (stereo not drawn) | nt | nt | nt | nt | nt | -1%
CCOC(=O)C1CCN(C2=NC(=O)/C(=C/c3ccc(Cl)cc3)S2)CC1 | -2% | ? | -2% | -2% | -9% | nt
O=[N+]([O-])c1ccc(CSc2ccc(-c3ccccn3)nn2)cc1 | 1% | -2% | 3% | 11% | 1% | -7%
O=C(CNC(=S)N(Cc1ccccc1)Cc1ccccc1F)NCc1ccc(Cl)cc1 | -6% | 4% | -7% | -6% | 23µM* | -33%
Cc1cc2sc(NC(=O)c3ccco3)nc2cc1Cl | 1.4µM* | 1.3µM* | ? | 1.1µM* | ? | nt
O=C(COc1ccc(Nc2ccccc2)cc1)Nc1ccncc1 | -2% | -16% | ? | -2% | 18µM* | nt
